# Sm TGR inh: inhibitors of Schistosoma mansoni thioredoxin glutathione reductase | 3% of 360,000 active | purified TGR, DTNB reduction, TNB absorbance 405 nm | Potency, µM (doses to about 114 µM), most hits filed as inhibitors | Q962Y6; further: nearly all actives have a fitted effect of over 60% in size
#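 First, TGR (20 nM dispensed) and NADPH were mixed with compound. Second, a 15 min room-temperature incubation followed. Third, further NADPH and then DTNB were added to start the reaction. Finally, TNB absorbance was monitored kinetically.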
# LmPK inhibitor: inhibitors of Leishmania mexicana pyruvate kinase; Potency, µM (doses to about 57.5 µM), actives largely listed as inhibitors; AID 1721; 0.37% of 290,000 active; purified LmPK, Kinase-Glo ATP luminescence, 1 h
# Target sequence (Q27686 whole entry, looked up): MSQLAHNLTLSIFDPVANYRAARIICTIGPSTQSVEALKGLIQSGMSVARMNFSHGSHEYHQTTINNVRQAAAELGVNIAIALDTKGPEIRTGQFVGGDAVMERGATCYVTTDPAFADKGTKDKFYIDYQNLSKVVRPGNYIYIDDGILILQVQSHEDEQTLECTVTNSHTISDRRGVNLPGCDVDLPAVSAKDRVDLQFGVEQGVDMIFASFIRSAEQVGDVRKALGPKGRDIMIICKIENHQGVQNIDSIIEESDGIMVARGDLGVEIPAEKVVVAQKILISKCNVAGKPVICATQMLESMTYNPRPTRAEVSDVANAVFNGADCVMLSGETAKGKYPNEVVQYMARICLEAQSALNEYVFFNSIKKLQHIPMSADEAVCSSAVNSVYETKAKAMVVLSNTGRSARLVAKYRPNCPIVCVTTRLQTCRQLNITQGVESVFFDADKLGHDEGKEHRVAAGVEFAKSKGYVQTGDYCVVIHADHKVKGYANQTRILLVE
#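 ATP generated from ADP (0.1 mM) and PEP (0.5 mM) by 0.1 nM LmPK over 1 h at room temperature (pH 7.2 imidazole buffer) was detected by coupled luciferase luminescence. Values were normalized to uninhibited and no-enzyme wells.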
# Tb PYK inh: T. brucei pyruvate kinase inhibition. 0.12% of 410,000 active. Q57TT1. TbPYK enzyme, Kinase-Glo Plus ATP luminescence, 45 min. Potency, µM (doses to about 76.8 µM), hits mostly inhibitors; further: nearly all actives have a fitted effect of over 50% in size
#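 Luminescent Kinase-Glo Plus end-point after 45 min room-temperature reaction of T. brucei pyruvate kinase started with 130 uM ADP (final). Buffer TEA 50 mM pH 7.2 with KCl, MgCl2, BSA, Tween-20; titration-based qHTS with fitted concentration-effect curves.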
# RE007 growth inh: less growth of the S. pombe RE007 Vpr strain. S. pombe RE007 Vpr strain, BacTiter-Glo ATP luminescence, 24 h. Potency, µM (highest dose often 92.2 µM), usual class: inhibitors. 0.21% of 360,000 active. AID 651644; active means well fitted falling curve with a large enough effect; inconclusive means small, poorly fitted or top-dose-only effect; inactive means no such curve, though single readings can be large or run the other way; further: nearly all actives have a fitted effect of over 50% in size
#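 Fission yeast RE007 carrying one integrated HIV-1 vpr copy, seeded at OD 0.01 in PMG+AL medium with 23 nL pinned compound. Grown 24 h at 30 degrees; viability read by BacTiter-Glo luminescence after 5 min.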
# Numbers stand for hits; n = inactive; u = inconclusive; x = not tested or not shown; [ ] = remark or other dose. Hits are enriched below; roughly 3% of the tested compounds scored in any of these assays. Unless noted, the call rests on the fitted dose curve; in most records, active means well fitted curve in the direction sought with a large enough effect; inconclusive means small, poorly fitted or top-dose-only effect, or another doubt; inactive means no such curve, though single readings can be large; an effect the other way counts as inactive or inconclusive.
SMILES,Sm TGR inh,LmPK inhibitor,Tb PYK inh,RE007 growth inh
CCOCCn1ccc2c(OCC(=O)Nc3cccc(F)c3)cccc2c1=O,n,x,n,x
Oc1cccc(C=NCc2ccccc2)c1O,50.1µM,n,n,n
CC1=C/C(=N\OS(=O)(=O)c2ccccc2)C(C)=CC1=O,44.7µM,n,n,35.5µM
COc1cc(C(=O)Nc2nonc2-c2ccc(C)c(C)c2)cc(OC)c1OC,n,x,n,x
CC(C)Sc1nc(SCC(=O)O)c2c3c(sc2n1)COC(C)(C)C3,n,n,n,n
Cc1cccc(-c2nc(CS(=O)CC(=O)NC3CCCCC3)c(C)o2)c1 (stereo not drawn),56.2µM,n,n,n
COc1ccc(C2=CC(=O)C=CC2=O)cc1,0.891µM,2.51µM,x,x
CNC[C@@H]1OCc2cnnn2CCCC(=O)N([C@H](C)CO)C[C@H]1C,x,x,n,n
O=C(NNc1ccc(O)cc1)c1ccc(Br)cc1,22.4µM,n,n,n
CCOC(=O)c1c(-c2ccc(C)o2)csc1NC(=O)CN1CCOCC1,22.4µM,n,n,n
CC(=O)c1ccc2c(c1)C1C=CCC1C(c1ccc(S(=O)(=O)N3CCOCC3)cc1)N2 (stereo not drawn),28.2µM,n,n,n
CCN(CC(=O)NCc1cccs1)C(=O)c1ccc([N+](=O)[O-])o1,44.7µM,x,n,n
O=C(Nc1cccnc1)c1ccc(-c2ccc(Cl)cc2)o1,32µM,n,n,n
O=C(CNC(=O)c1cccc([N+](=O)[O-])c1)OCCCC(=O)c1ccc(F)cc1,x,x,n,n
O=C(NCc1ccco1)C12CC3CC(C1)CC(C(=O)NCc1ccco1)(C3)C2,39.8µM,n,n,n
C=CCn1c(-c2cccc(OC)c2)n[nH]c1=S,n,n,u,n
O=C(Nc1cccc(F)c1)N1CCCC2(CCN(C(=O)c3cc(C(F)(F)F)cc(C(F)(F)F)c3)CC2)C1,x,x,n,x
C#CCSc1nnc(CSc2nc3ccccc3s2)n1-c1ccccc1,50.1µM,n,n,n
CC1(C(=O)NCc2cccnc2)Cc2c(-c3cccc(C(F)(F)F)c3)ccnc2O1 (stereo not drawn),x,x,n,n
O=C(Cn1nnc(-c2ccc(F)cc2)n1)OCC(=O)c1ccccc1,10µM,n,n,n
CC/C(=C\c1oc2cc3ccccc3cc2[n+]1CC)Nc1ccccc1,20µM,n,n,n
COc1ccc(C(C)=O)cc1COC(=O)c1c(C)nn(-c2ccccc2)c1C,u,n,n,n
Cc1oc(-c2ccccc2F)nc1CS(=O)CC(=O)NC1CCCCC1 (stereo not drawn),31.6µM,n,n,n
CC(=O)c1ccc(NC(=S)NCc2cccnc2)cc1,40µM,n,n,n
COc1ccc(C(C[N+](=O)[O-])c2c(C)cc3ccccn23)cc1 (stereo not drawn),28.2µM,n,n,u
SMILES,Sm TGR inh,LmPK inhibitor,Tb PYK inh,RE007 growth inh
CC(C)(C)c1ccc(-c2n[nH]c(=S)n2C2CCCC2)cc1,n,10µM,u,n
O=C(Cn1nnc(-c2ccccc2F)n1)OCC(=O)c1ccccc1,0.794µM,n,n,n
O=C(CCn1c(=O)oc2ccccc21)n1c(=O)oc2ccccc21,15.8µM,n,n,n
O=C1C2C3C=CC(CO)(O3)C2C(=O)N1c1ccccc1-c1ccccc1 (stereo not drawn),0.316µM,17.8µM,u,12.6µM
CC(C)c1nc(N2CCN(C(=O)c3ccco3)CC2)c2c3c(sc2n1)CCCC3,28µM,n,n,n
Cc1cccc(OCC(=O)Nc2nnc(-c3ccco3)s2)c1,14.1µM,n,n,n
COC(=O)c1sc2nc(-c3ccco3)ccc2c1N,2.8µM,n,u,n
CCCC(=O)NC(C)c1nc2ccccc2[nH]1 (stereo not drawn),n,n,n,n
CC(=O)Nc1c(C(=O)Nc2cccc(C)c2)nnn1-c1ccc(C)cc1,n,x,n,x
COc1ccc(NC(=O)C2(C)CCCN(C(C)C)C2)cc1OC (stereo not drawn),x,x,n,n
COCc1cc(CN2CCN(C)CC2)c(O)c2ncccc12,14µM,n,n,n
O=c1cc(CO)oc(C(Nc2ccccn2)c2ccc(F)cc2)c1O (stereo not drawn),2.5µM,n,n,n
Nc1ncnc2oc(-c3ccco3)c(-c3ccco3)c12,10µM,n,n,n
CCOC(=O)c1sc2nc(CC(=O)OC)nc(NCc3ccco3)c2c1C,44.7µM,n,n,n
COc1ccc2c(C)c(CC(=O)NCCc3ccc(Cl)cc3)c(=O)oc2c1C,n,x,n,x
CC(C)C(C(=O)NCc1ccco1)N(C(=O)CNS(=O)(=O)c1ccccc1)C1CCCC1 (stereo not drawn),n,n,n,n
COC(=O)c1nn(-c2ccc(OC)cc2)c(=O)cc1O,n,n,n,n
COC(=O)[C@@H]1[C@@H](C)N(CCc2cc(OC)c(OC)c(OC)c2)C(=O)N[C@H]1c1ccccc1,x,n[11.5 µM],x,x
O=C(Nc1ccccc1F)Nc1cccc2ccc(O)cc12,32µM,n,n,x
Cc1ccc2cc(COC(=O)c3ccco3)c(=O)[nH]c2c1,44.7µM,n,n,n
Cc1ccc(NC(=O)c2ccccc2)cc1-n1cnnn1,20µM,n,n,n
CC(C)C[C@@H](COCc1cccc(C(F)(F)F)c1)N1CCN(C(=O)c2ccc(C(F)(F)F)cc2)CCC1=O,x,x,n,n
COc1ccccc1C(=O)NCC1(N2CCN(C)CC2)CCCCC1,n,x,n,x
COc1cccc(C(O)c2nc(-c3cc(F)cc(F)c3)cs2)c1 (stereo not drawn),x,x,n,n
O=C(NC1CCCCCC1)c1ccc(Br)o1,n,n,n,n
SMILES,Sm TGR inh,LmPK inhibitor,Tb PYK inh,RE007 growth inh
Cc1cc(/C=C2\C(=O)NC(=O)N(c3ccccc3)C2=O)c(C)n1-c1ccc(C(=O)O)c(Cl)c1,28µM,n,n,n
CCc1cccc(N2C(=O)N(CC(=O)NCc3cccc(OC)c3OC)c3ccccc3S2(=O)=O)c1,n,x,n,x
O=C1C=CC(=O)N1c1cccc(-c2ccccc2)c1,0.71µM,u,5µM,2.5µM
CO/N=C1\C[C@]2(C[C@@H]3C[C@H](C/C=C(/C)C[C@@H](C)/C=C\C=C4\CO[C@@H]5[C@@H](O)C(C)=C[C@@H](C(=O)O3)[C@]45O)O2)O[C@@H](/C(C)=C/C(C)C)[C@H]1C,x,x,n,x
O=C(O)CCc1ccc(-c2cccs2)n1NC(=O)c1cccs1,u,n,n,n
O=C(CC1C(=O)OCCN1Cc1ccccc1)Nc1cccc(Cl)c1 (stereo not drawn),u,x,n,x
COC(=O)c1c(C)oc(C)c1S(=O)(=O)N1CCCCC1,39.8µM,n,n,n
CS(=O)(=O)N1CC(C(=O)NN)Oc2ccc(Cl)cc21 (stereo not drawn),n,n,n,n
Cc1ccc(S(=O)(=O)NCCOC(=O)Nc2sc(=S)n(C)c2C)cc1,11µM,n,n,n
CN(C(=O)c1cccc(NC(=O)Cc2ccc(NC(=O)C3CCN(C(=O)C4CCC4)CC3)cc2)c1)C1CC1,x,x,n,n
COc1ccc2[nH]c3c(c2c1)CCN1C(=O)C(CC(=O)NCCC2=CCCCC2)C[C@H](C(=O)N2CCCCC2)[C@@]31CCc1ccccc1 (stereo partly drawn),x,x,n,n
O=C(CN1CCN(Cc2ccccc2)CC1)N/N=C\C=C/c1ccco1,u,n,n,n
